Test results from PubChem BioAssay.
Activity calls are given as the source filed them.

What was measured:
Albumin (Bos taurus) = Albumin (Bos taurus) (UniProt P02769); assay: bovine serum albumin binders on microarray, profiling panel, artefact control for SMM control protein annotation, biochemical, small-molecule microarray, Alexa647 label, 635/667 nm fluorescence (AID 1118); conditions: BSA-A647 binding, fluorescence 635 nm, higher = more signal;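 note: score merges 667 nm emission intensity and signal-to-noise per printed compound spot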
Albumin (Bos taurus), sequence (P02769 whole entry, looked up): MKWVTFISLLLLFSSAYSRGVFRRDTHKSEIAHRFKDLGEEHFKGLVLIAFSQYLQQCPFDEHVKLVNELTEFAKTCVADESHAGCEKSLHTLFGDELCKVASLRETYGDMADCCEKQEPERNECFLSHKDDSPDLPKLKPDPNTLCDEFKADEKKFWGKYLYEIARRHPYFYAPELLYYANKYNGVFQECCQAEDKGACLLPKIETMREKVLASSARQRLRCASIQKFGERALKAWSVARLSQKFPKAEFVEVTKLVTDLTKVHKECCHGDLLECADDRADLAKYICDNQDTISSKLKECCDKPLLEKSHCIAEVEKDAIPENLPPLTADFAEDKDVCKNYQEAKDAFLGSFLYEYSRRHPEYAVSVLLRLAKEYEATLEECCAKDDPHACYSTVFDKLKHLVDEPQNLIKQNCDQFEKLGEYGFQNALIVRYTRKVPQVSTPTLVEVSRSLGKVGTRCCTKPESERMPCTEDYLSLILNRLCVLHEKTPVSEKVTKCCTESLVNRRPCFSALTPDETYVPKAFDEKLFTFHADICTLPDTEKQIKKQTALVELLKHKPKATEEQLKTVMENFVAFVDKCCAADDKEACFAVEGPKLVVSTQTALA

[1] = small-molecule microarray binders of probe aXIP, primary screen, biochemical, NeuroSMM set, 635/667 nm fluorescence (AID 1119); conditions: higher = more signal, called active from +8 up or from −8 down;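 note: probe is the protein aXip251-270 applied at 1 µg/mL to compound-printed slides; binding of probe to printed compounds measured as 667 nm fluorescence plus signal to noise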
[2] = small-molecule binders of probe aNOTCH3, primary screen, biochemical, small-molecule microarray, 635/667 nm fluorescence (AID 1120); conditions: higher = more signal;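 note: probe is a biotin-tagged antibody raised against NOTCH3 rather than NOTCH3 protein; score merges spot fluorescence near 667 nm with spot signal to noise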
[3] = small-molecule binders of probe aNOTCH2, primary screen, biochemical, small-molecule microarray, 635/667 nm fluorescence (AID 1121); conditions: higher = more signal;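 note: score merges feature fluorescence read at 667 nm with its signal to noise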
[4] = target: Carbonic anhydrase 2 (Homo sapiens) (UniProt P00918); assay: CAII small-molecule binders, profiling panel, biochemical, small-molecule microarray, Alexa647-labelled CAII (AID 1122); conditions: CAII-A647 binding fluorescence, higher = more signal
[5] = COS7 lysate on small-molecule microarray, probe aHis, 635 nm (AID 1123); conditions: COS7 cell lysate, fluorescence, higher = more signal;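 note: z-score combines 667nm fluorescence intensity with signal-to-noise per printed compound spot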
[6] = compound binding in COS7 lysate, probe aLAP1, primary screen, cell lysate, small-molecule microarray (AID 1124); conditions: probe aLAP1, fluorescence, higher = more signal;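 note: lysate comes from COS7 cells expressing LAP1 and is applied at 0.3 µg/mL; score merges spot fluorescence near 667 nm with signal-to-noise over triplicate slides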
Sam68 (KHDRBS1) = assay: Sam68 small-molecule binders, primary screen, biochemical, small-molecule microarray, 635 nm fluorescence (AID 1125); conditions: small-molecule microarray binding, higher = more signal;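 note: score merges 667 nm channel intensity with signal to noise over triplicate slides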
[7] = system: Chordin-like protein 2 (CHRDL2); assay: CHRDL2 small-molecule binders, primary screen, biochemical, small-molecule microarray, 635 nm fluorescence (AID 1126); conditions: small-molecule microarray binding, fluorescence 635 nm; higher = more signal;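 note: printed compound slides probed with Chrdl2 protein at 4 µg/mL for 1 h at 4 C; score merges 667 nm emission intensity with signal to noise over three replicate slides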
[8] = target: Concanavalin-A (Canavalia ensiformis) (UniProt P02866); assay: ConA small-molecule binders, primary screen, artefact control for SMM control protein annotation, biochemical, small-molecule microarray, Alexa647 label, 635 nm (AID 1127); conditions: ConA-A647 binding fluorescence, higher = more signal;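 note: z combines 667 nm emission intensity with signal-to-noise across three replicate slides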
Concanavalin-A (Canavalia ensiformis), sequence (P02866 whole entry, looked up): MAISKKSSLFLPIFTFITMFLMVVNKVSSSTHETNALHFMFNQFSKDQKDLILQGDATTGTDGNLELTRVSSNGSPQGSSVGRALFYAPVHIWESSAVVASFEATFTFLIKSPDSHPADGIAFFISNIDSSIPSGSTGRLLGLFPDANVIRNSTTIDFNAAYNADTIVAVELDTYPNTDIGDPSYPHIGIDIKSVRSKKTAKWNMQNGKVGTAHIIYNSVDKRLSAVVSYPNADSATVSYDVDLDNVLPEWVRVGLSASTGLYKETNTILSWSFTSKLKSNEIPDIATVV

[9] = anti-His antibody binders, primary screen, artefact control for SMM control protein annotation, biochemical, small-molecule microarray, 635 nm fluorescence (AID 1128); conditions: anti-His Alexa647 antibody binding, higher = more signal;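 note: score merges feature fluorescence with signal-to-noise for each printed compound spot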
[10] = system: Human papillomavirus type 1a E7 protein (residues 1-88); assay: HPV1a E7 small-molecule binders, primary screen, biochemical, small-molecule microarray, residues 1-88, 635 nm (AID 1129); conditions: small-molecule microarray binding, fluorescence 635 nm; higher = more signal
[11] = target: Focal adhesion kinase 1 (Homo sapiens) (UniProt Q05397); assay: small-molecule microarray binders of FAK, primary screen, biochemical, 635/667 nm fluorescence, BSA, DTT (AID 1130); conditions: PTK2 binding, 635 nm fluorescence, higher = more signal;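 note: composite of spot emission at 667 nm and signal to noise over triplicate slides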
Focal adhesion kinase 1 (Homo sapiens), sequence (Q05397 whole entry, looked up): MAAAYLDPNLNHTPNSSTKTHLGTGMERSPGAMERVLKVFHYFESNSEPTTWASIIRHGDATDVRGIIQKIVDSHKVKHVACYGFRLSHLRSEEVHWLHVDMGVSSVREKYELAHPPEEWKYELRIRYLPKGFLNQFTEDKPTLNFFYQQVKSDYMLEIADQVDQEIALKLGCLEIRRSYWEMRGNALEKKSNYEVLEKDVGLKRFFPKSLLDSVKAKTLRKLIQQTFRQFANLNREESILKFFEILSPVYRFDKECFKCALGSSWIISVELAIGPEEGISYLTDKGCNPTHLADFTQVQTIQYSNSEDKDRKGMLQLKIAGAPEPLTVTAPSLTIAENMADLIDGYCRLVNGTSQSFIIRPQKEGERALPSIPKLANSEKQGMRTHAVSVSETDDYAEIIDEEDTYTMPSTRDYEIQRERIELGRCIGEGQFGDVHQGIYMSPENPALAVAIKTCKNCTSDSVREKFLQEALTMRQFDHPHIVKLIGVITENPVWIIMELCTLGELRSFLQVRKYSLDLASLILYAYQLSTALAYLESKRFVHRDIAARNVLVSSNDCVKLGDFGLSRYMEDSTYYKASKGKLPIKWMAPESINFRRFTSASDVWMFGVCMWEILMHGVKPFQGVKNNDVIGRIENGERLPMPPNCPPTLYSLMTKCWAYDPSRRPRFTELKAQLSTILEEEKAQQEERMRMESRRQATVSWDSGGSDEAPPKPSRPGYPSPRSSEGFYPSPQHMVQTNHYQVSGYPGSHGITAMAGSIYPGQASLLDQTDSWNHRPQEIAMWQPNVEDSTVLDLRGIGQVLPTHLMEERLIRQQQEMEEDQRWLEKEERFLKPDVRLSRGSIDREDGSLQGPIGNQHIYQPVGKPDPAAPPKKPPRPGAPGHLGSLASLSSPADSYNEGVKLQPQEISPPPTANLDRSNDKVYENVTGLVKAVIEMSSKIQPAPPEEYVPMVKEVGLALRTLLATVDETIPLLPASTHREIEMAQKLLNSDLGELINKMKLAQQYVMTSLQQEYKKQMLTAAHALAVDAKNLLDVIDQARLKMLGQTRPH

[12] = system: Fibrinogen (Alexa647-labelled); assay: fibrinogen binders on compound microarrays, profiling panel, artefact control for SMM control-protein annotation, biochemical, small-molecule microarray, 635/667 nm fluorescence (AID 1131); conditions: fibrinogen-A647 binding fluorescence, higher = more signal;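 note: z-score merges 667 nm fluorescence with per-spot signal-to-noise over triplicate slides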
[13] = target: Follistatin (Homo sapiens) (UniProt P19883); assay: follistatin binders on small-molecule microarrays, primary screen, biochemical, small-molecule microarray, 635/667 nm fluorescence (AID 1132); conditions: FST binding, 635 nm fluorescence, higher = more signal
Follistatin (Homo sapiens), sequence (P19883 whole entry, looked up): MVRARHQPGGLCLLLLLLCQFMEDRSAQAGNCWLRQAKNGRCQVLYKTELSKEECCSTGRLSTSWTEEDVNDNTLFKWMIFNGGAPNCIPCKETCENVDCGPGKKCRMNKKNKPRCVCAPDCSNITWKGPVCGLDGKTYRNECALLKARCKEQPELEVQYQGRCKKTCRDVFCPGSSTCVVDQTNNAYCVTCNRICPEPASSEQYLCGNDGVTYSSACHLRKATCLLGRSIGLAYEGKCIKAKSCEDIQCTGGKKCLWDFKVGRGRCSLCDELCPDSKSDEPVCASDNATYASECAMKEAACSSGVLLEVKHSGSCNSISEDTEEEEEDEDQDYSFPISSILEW

[14] = target: Fibroblast growth factor 2 (Homo sapiens) (UniProt P09038); assay: FGF2 binders on small-molecule microarrays, primary screen, biochemical, small-molecule microarray, 635/667 nm fluorescence (AID 1133); conditions: small-molecule microarray binding, FGF2, fluorescence 635/667; higher = more signal
Fibroblast growth factor 2 (Homo sapiens), sequence (P09038 whole entry, looked up): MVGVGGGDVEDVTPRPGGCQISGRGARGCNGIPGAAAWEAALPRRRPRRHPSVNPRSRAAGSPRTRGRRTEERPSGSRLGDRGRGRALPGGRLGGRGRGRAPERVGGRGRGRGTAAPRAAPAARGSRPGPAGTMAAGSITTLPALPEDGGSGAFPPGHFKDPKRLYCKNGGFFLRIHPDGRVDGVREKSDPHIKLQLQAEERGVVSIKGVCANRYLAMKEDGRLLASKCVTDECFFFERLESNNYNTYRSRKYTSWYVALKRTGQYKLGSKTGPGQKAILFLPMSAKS

[15] = mitochondrial membrane potential change in A549 cells, profiling panel, cell-based, JC-1 fluorescence, basal, 24 h, 100 nL (AID 1138); conditions: higher = more signal;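 note: A549 lung adenocarcinoma cells under basal conditions with no added stimulus; test concentration not given here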
Lefty1 = Lefty1 binders on small-molecule microarrays, primary screen, biochemical, small-molecule microarray, 635/667 nm fluorescence (AID 1139); conditions: small-molecule microarray binding, fluorescence 635/667; higher = more signal
[16] = system: wheat germ agglutinin (Triticum aestivum), Alexa647-labelled; assay: wheat germ agglutinin binders on compound microarrays, profiling panel, artefact control for SMM control-protein annotation, biochemical, small-molecule microarray, 635/667 nm fluorescence (AID 1140); conditions: WGA-A647 binding, 635 nm fluorescence, higher = more signal;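 note: score merges 667 nm feature emission with signal to noise over triplicate slides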
[17] = target: Luciferin 4-monooxygenase (Photinus pyralis) (UniProt P08659); assay: firefly luciferase enzyme inhibitors, primary screen, biochemical, luminescence, purified enzyme, 2006 set (AID 1141); conditions: SteadyGlo luminescence, 30 min, higher = more signal, called active from +8 up or from −8 down;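 note: cell-free assay with purified firefly luciferase at 100 ng per well in PBS; test concentration not given here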
Luciferin 4-monooxygenase (Photinus pyralis), sequence (P08659 whole entry, looked up): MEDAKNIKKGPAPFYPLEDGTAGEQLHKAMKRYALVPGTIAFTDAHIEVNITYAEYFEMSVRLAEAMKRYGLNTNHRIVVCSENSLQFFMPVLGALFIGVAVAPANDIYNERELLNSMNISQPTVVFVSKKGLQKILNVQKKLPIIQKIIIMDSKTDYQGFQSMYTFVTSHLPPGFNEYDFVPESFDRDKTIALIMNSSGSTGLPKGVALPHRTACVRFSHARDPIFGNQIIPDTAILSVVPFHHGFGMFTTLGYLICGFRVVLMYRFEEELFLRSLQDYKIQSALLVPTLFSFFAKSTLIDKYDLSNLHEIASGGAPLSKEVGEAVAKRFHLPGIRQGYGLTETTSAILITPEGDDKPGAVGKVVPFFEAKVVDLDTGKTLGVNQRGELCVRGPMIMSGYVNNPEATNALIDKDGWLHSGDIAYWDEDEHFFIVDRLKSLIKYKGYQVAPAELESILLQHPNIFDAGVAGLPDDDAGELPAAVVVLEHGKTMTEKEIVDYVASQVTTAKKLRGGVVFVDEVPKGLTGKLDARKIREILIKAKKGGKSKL

Compound	composite z-score (Albumin (Bos taurus))	composite Z-score [1]	composite z-score [2]	composite z-score [3]	composite z-score [4]	composite z-score [5]	composite z-score [6]	composite z-score (Sam68 (KHDRBS1))	composite z-score [7]	composite z-score [8]	composite z-score [9]	composite z-score [10]	composite z-score [11]	composite z-score [12]	composite z-score [13]	composite z-score [14]	z-score [15]	composite z-score (Lefty1)	composite z-score [16]	z-score [17]
CC(C)(C)N1C(=O)[C@H]2[C@H]3[C@H](O)C=CC(=O)[C@@H]3CC[C@H]2C1=O	-0.161	0.913 (inactive)	-0.0584	0.0098	-0.0943	-0.463	0.632	-0.0221	0.311	0.607	0.204	0.025	-0.258	0.347	0.39	0.255	0.109	0.461	0.0896	-0.753 (inactive)
CON=C1[C@H]2CCn3c(=O)n(-c4ccccc4)c(=O)n3[C@H]2[C@H](O)[C@@H]2O[C@H]12	0.103	0.119 (inactive)	-0.0006	-0.121	0.0479	-0.364	0.0879	0.689	0.501	0.217	1.95	0.574	0.295	0.148	0.743	0.986	0.758	0.695	0.168	-2.49 (inactive)
CC(CCN1CCCc2nc(C)c(C)cc21)=NO[C@@H](C)c1cc(-c2c(C)cc(C)cc2C)no1	0.177	0.121 (inactive)	0.0789	-0.0668	0.0276	0.517	0.138	1.04	0.9	0.778	1.4	0.314	0.514	0.745	0.427	0.388	1.91	0.643	0.605	0.0678 (inactive)
COc1ccc(COC(=O)NN=C2C[C@@H](O)[C@@H](O)[C@@H]3[C@@H]4C(=O)N(Cc5ccccc5)C(=O)[C@@H]4CC[C@H]23)cc1	0.719	-0.201 (inactive)	0.0418	-0.348	-0.17	0.341	-0.173	0.0827	-0.709	-0.266	-0.382	-0.111	0.0115	-0.519	-0.311	-0.977	0.235	-0.403	0.266	0.893 (inactive)
C[C@@H](c1ccccc1)N1C(=O)[C@H]2[C@H]3[C@H](O)[C@H](O)CC(=NOCc4ccccc4)[C@H]3CC[C@H]2C1=O	0.437	-0.325 (inactive)	-0.0288	-0.147	0.388	0.797	0.771	1.17	0.365	0.951	1.2	1.17	0.0785	0.823	0.287	0.181	1.06	0.295	0.0559	0.0057 (inactive)
COc1cccc([C@H]2Oc3ccc(OC)cc3C(=NOC[C@@H](O)COCc3ccco3)[C@@H]2O)c1	-0.859	-0.874 (inactive)	-0.235	-0.0942	-1.02	-1.34	-0.446	-2.24	0.655	-3.36	0.232	-1.3	0.3	-2.19	-0.707	-0.51	-0.843	-0.488	-0.418	-2.4 (inactive)
